Assay results as given in PubChem BioAssay (NCI).
Compounds without any hit were thinned out: in the full panel of roughly 83,000, 20% have a hit.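 Note: values are percent growth. 100 is the growth of untreated cells, values between 100 and 0 indicate rising inhibition; between -100 and 0 indicates cell death.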 The source made the active and inactive calls. Rule for the calls: active = growth percent below 10; inactive = the rest.

tested on: MDA-MB-435 melanoma; test: NCI-60 one-dose screen, 48 h (100 = growth as untreated, 0 = no growth, -100 = all killed); details: 10 µM unless noted

Compound	growth
O=C1/C(=C/c2ccccc2)CN(C(=O)c2cccnc2)C/C1=C\c1ccccc1	-27.7% (active)
COc1ccc(C(C)=O)cc1S(N)(=O)=O	99.3% (inactive)
O=C(CBr)CN1C(=O)c2ccccc2C1=O	103% (inactive)
CS(=O)(=O)Nc1cc(-c2ccc3ncnc(Nc4ccc5c(cnn5Cc5cccnc5)c4)c3c2)cnc1Cl	53.9% (inactive)
Cc1c(N2CN3C[C@H](C)N4CN(c5c(C)n(C)n(-c6ccccc6)c5=O)CN5C[C@@H](C)N(C2)C3C54)c(=O)n(-c2ccccc2)n1C (stereo partly drawn)	105% (inactive)
O=C(Nc1ncc(Cc2ccccc2Cl)s1)c1cccs1	3.49% (active)
COc1ccc(Cc2nnc(Nc3nc4ccccc4s3)s2)cc1	96.8% (inactive)
CCOC(=O)Nc1nc2ccc(SCC(C)C)cc2s1	104% (inactive)
COc1cc(-c2nc3occn3c2-c2ccnc(NCCCNS(=O)(=O)c3ccccc3)n2)ccc1F	9.04% (active)
CN(C)c1ccc(/C=C2/C=C(c3ccccc3)OC2=O)cc1	21.7% (inactive)
COc1ccc(OC)c(-c2cn3nc(-c4c[nH]c5ccc(Br)cc45)sc3n2)c1	24% (inactive)
CCNCc1ccc(O)c2ncccc12	16.6% (inactive)
O=C(CCl)Nc1ccc2c(Nc3cc(O)ccc3Cl)ncnc2c1	-69.4% (active)
CCNC(=O)Oc1ccc(/C(=C(/C)Cc2ccc(OC)cc2)c2ccc(OCCN3CCCCCC3)cc2)cc1	81.6% (inactive)
CC(C)(C)c1cc(C=Nc2cccc(C(F)(F)F)c2)c(O)c(C(C)(C)C)c1	108% (inactive)
C(/C=C/c1ccccc1)=Nc1ccc(CCc2ccc(N=C/C=C/c3ccccc3)cc2)cc1	115% (inactive)
Cn1cc(C(=O)c2nc(-c3c[nH]c4ccc(Br)cc34)no2)c2cc(Br)ccc21	63.3% (inactive)
Cc1[nH]c(C(=O)Nc2ccc(C(N)=O)cc2NC(C)C)c(Cl)c1Cl	101% (inactive)
O=C1OCC2=C1C(c1cccc(C(F)(F)F)c1)c1cc3c(cc1N2CCO)OCO3 (stereo not drawn)	-44.1% (active)
COc1ccc2cc(-c3cnc4nonc4n3)ccc2c1	-14.9% (active)
Cn1ncc2ccc(-c3nc(-c4ccccc4)[nH]c3-c3n[nH]c(=O)n3C3CC3)cc21	100% (inactive)
Cn1ccnc1C(=O)/C=C/c1ccc(C(=O)Nc2ccc(F)cc2)cc1	18.3% (inactive)
O=C(CSc1nc2ccc([N+](=O)[O-])cc2[nH]1)Nc1cccc([N+](=O)[O-])c1	43.8% (inactive)
